Laboratory results from PubChem BioAssay (NCATS).
Inconclusive results are not listed. Activity calls are given as the source filed them. Calls come from the whole dose curve; as a rule, active = well fitted curve in the direction sought with a large enough effect; inconclusive = small, poorly fitted or top-dose-only effect, or another doubt; inactive = no such curve, though single readings can be large; an effect the other way counts as inactive or inconclusive.

Legend:
[1] = target: Rap guanine nucleotide exchange factor 3 (Homo sapiens) (UniProt O95398); assay: Confirmatory qHTS for antagonist of cAMP-regulated guanine nucleotide exchange factor 3 (EPAC1) (AID 1645880); note: nearly all actives have a fitted effect of over 55% in size; note: potency is the fitted concentration of half-maximal effect
Sequence of Rap guanine nucleotide exchange factor 3 (Homo sapiens) (O95398 whole entry, looked up): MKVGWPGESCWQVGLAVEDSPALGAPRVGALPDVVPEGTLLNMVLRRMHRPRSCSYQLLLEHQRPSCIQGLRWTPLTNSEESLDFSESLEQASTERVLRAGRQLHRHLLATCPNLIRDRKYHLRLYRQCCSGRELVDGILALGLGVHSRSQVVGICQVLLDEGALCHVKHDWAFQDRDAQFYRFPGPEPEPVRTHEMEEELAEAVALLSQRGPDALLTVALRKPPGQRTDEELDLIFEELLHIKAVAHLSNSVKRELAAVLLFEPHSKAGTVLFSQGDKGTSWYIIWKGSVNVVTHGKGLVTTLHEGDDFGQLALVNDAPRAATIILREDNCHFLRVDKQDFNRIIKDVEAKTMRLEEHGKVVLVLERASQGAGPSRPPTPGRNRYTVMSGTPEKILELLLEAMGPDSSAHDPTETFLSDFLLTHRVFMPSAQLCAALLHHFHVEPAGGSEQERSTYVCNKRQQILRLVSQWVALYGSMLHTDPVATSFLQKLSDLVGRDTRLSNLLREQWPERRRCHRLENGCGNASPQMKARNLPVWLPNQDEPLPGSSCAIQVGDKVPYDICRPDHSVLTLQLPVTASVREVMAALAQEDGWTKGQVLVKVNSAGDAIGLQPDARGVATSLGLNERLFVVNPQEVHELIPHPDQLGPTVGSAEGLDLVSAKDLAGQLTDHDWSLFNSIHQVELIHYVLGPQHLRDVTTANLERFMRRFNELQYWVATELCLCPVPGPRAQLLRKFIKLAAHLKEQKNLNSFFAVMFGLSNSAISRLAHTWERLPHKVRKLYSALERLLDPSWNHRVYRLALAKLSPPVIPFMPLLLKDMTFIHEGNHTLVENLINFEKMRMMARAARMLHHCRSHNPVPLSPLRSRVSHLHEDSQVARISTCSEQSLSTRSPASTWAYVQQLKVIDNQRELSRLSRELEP
How it was run: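 Released BODIPY-GDP fluoresces less than Rap1-bound BODIPY-GDP; the signal is followed at 480/540 nm at 5-min intervals over 30 min, after 5 min at room temperature. Reactions contain 100 nM EPAC1, 250 nM RAP1B-BODIPY-GDP and 50 uM GDP; results are normalized to ATA and DMSO.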

[2] = target: Rap guanine nucleotide exchange factor 3 (Homo sapiens) (UniProt O95398); assay: Confirmatory qHTS for agonist of cAMP-regulated guanine nucleotide exchange factor 3 (EPAC1) (AID 1645881); note: nearly all actives have a fitted effect of over 75% in size; note: potency is the fitted concentration of half-maximal effect;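 for activation: EPAC1 catalysed release of BODIPY-GDP from Rap1B seen as fluorescence loss; 100% = effect of cAMP agonist control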
[3] = target: Rap guanine nucleotide exchange factor 4 (Homo sapiens) (UniProt Q8WZA2); assay: Confirmatory qHTS for agonist of cAMP-regulated guanine nucleotide exchange factor 4 (EPAC2) (AID 1645884);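 note: nucleotide exchange releases bodipy-GDP from Rap1 and this lowers its fluorescence; nearly all actives have a fitted effect of over 65% in size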; note: potency is the fitted concentration of half-maximal effect; for activation: % is set by controls: 0 for no effect and ±100 for the full control effect
Sequence of Rap guanine nucleotide exchange factor 4 (Homo sapiens) (Q8WZA2 whole entry, looked up): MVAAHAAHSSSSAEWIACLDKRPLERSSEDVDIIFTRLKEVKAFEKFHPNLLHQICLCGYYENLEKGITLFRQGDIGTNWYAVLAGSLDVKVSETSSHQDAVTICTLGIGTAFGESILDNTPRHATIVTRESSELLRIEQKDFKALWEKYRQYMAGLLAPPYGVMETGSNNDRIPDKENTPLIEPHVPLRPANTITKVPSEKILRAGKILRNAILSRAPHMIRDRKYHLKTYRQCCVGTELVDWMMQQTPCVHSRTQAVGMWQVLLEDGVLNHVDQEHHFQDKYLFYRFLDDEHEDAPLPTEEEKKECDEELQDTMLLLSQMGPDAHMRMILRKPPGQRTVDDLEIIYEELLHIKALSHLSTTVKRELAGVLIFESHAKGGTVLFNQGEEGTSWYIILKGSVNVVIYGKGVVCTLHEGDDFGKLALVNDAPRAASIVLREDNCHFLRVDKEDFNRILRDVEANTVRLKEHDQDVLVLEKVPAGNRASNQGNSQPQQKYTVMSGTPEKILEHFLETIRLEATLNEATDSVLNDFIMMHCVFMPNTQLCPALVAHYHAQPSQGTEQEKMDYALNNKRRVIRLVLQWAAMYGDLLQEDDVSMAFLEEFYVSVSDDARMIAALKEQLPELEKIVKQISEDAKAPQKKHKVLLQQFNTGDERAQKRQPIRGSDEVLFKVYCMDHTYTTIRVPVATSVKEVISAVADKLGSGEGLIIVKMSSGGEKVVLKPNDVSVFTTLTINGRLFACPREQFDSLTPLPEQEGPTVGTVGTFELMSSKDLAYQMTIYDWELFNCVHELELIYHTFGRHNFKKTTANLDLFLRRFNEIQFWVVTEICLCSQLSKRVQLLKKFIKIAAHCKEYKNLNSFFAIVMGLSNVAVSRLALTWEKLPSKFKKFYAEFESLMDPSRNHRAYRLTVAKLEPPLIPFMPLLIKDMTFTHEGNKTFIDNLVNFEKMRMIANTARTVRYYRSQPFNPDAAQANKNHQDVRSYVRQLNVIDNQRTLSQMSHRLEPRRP

[4] = target: Rap guanine nucleotide exchange factor 4 (Homo sapiens) (UniProt Q8WZA2); assay: Confirmatory qHTS for antagonist of cAMP-regulated guanine nucleotide exchange factor 4 (EPAC2) (AID 1645885); note: nearly all actives have a fitted effect of over 25% in size; note: potency is the fitted concentration of half-maximal effect; for activity change, negative = inhibition: % is set by controls: 0 for no effect and ±100 for the full control effect
[5] = target: Rap guanine nucleotide exchange factor 3 (Homo sapiens) (UniProt O95398); assay: Counterscreen qHTS for antagonist of cAMP-regulated guanine nucleotide exchange factor 3 (EPAC1) (AID 1645888); note: % of control where 0% means no effect
How it was run: (§1)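 Rap1B–BODIPY-GDP (250 nM) with 50 uM GDP; compounds pin-transferred to 9.74 nM–152 uM final (activator) or from 7.32 nM upwards (inhibitor). Fluorescence Ex/Em 480/540 nm read at 5 and 30 min, then after adding cAMP or buffer, at room temperature.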

[6] = target: Rap guanine nucleotide exchange factor 3 (Homo sapiens) (UniProt O95398); assay: Counterscreen qHTS for agonist of cAMP-regulated guanine nucleotide exchange factor 3 (EPAC1) (AID 1645889); note: nearly all actives have a fitted effect of over 40% in size; note: potency is the fitted concentration of half-maximal effect; for activation: % of control where 0% means no effect
How it was run: as §1

N#CC1=C(O)C(c2ccccc2)n2c1nc(=O)c1ccccc12 (stereo not given)
inactive: Potency [1] | Potency [2] | activation [3] 0.476% [at 17.1 µM, percent relative to cAMP agonist control] | Potency [4] | activity change, negative = inhibition [5] 1.23% [at 30.8 µM] | activation [6] 1.1% [at 30.8 µM]

O=S(=O)(NCc1cn2ccsc2n1)c1cccs1
inactive: Potency [1] | Potency [2] | activation [3] 0% [at 17.1 µM, percent relative to cAMP agonist control] | Potency [4] | activity change, negative = inhibition [5] -13.2% [at 30.8 µM] | activation [6] 3.73% [at 30.8 µM]

Cn1c(=O)cc(N2CCN(C(=O)c3ccco3)CC2)[nH]c1=O
inactive: Potency [1] | Potency [2] | Potency [3] | Potency [4] | Potency [5] | Potency [6]

Nc1[nH]c(C(=O)c2ccccc2)c(-c2ccccc2C(F)(F)F)c1C(=O)NCCc1cccs1
inactive: Potency [1] | Potency [2] | Potency [3] | Potency [4] | Potency [5] | Potency [6]

CC1CN(C(=O)COC(=O)COc2ccc(C#N)cc2)CC(C)O1 (stereo not given)
inactive: Potency [1] | Potency [2] | activation [3] -1.51% [at 17.1 µM, percent relative to cAMP agonist control] | Potency [4] | activity change, negative = inhibition [5] -3.73% [at 30.8 µM] | activation [6] 1.53% [at 30.8 µM]

Cc1cc(NCc2ccco2)n2c(nc3ccccc32)c1C#N
inactive: Potency [1] | Potency [2] | Potency [3] | Potency [4] | Potency [5] | Potency [6]

Cn1c(COc2ccc(Cl)cc2)nc2ccccc2c1=O
active: Potency [1] 25.1 µM
inactive: Potency [2] | activation [3] 4.13% [at 17.1 µM, percent relative to cAMP agonist control] | Potency [4] | activity change, negative = inhibition [5] 1.04% [at 30.8 µM] | activation [6] 5.9% [at 30.8 µM]

Cc1cc(Br)c2c(c1)C(O)(N1CCCCC1C)C(=O)N2 (stereo not given)
inactive: Potency [1] | Potency [2] | activation [3] 10.3% [at 17.1 µM, percent relative to cAMP agonist control] | Potency [4] | activity change, negative = inhibition [5] -0.193% [at 30.8 µM] | activation [6] 19.4% [at 30.8 µM]

CCn1c(CNC(=O)COC)nc2ccccc21
inactive: Potency [1] | Potency [2] | activation [3] 3.77% [at 17.1 µM, percent relative to cAMP agonist control] | Potency [4] | activity change, negative = inhibition [5] -4.31% [at 30.8 µM] | activation [6] 4.54% [at 30.8 µM]

CC1Cc2nc(SCC(=O)NCc3ccccc3)n(Cc3ccccc3)c(=O)c2S1 (stereo not given)
inactive: Potency [1] | Potency [2] | activation [3] 2.68% [at 17.1 µM, percent relative to cAMP agonist control] | Potency [4] | activity change, negative = inhibition [5] 0.448% [at 30.8 µM] | activation [6] 14% [at 30.8 µM]

CC(=O)c1ccc(N2CCN(C(=O)C3CCCN(S(=O)(=O)c4c(C)[nH]c(=O)[nH]c4=O)C3)CC2)cc1 (stereo not given)
inactive: Potency [1] | Potency [2] | Potency [3] | Potency [4] | Potency [5] | Potency [6]

C=CCSc1nc(-c2ccc(OC)cc2)c(C#N)c(=O)n1CC=C
inactive: Potency [1] | Potency [2] | activation [3] 1.63% [at 17.1 µM, percent relative to cAMP agonist control] | Potency [4] | activity change, negative = inhibition [5] -30% [at 30.8 µM] | activation [6] -17.1% [at 30.8 µM]

O=C(N/N=C/c1c(O)n(-c2ccccc2Cl)c(=O)c2ccccc12)c1cccnc1
active: Potency [1] 3.38 µM
inactive: Potency [2] | Potency [3] | Potency [4] | Potency [5] | Potency [6]

CCOC(=O)N1CCN(S(=O)(=O)c2cc(-c3nn4c(C)nnc4c4ccccc34)ccc2C)CC1
inactive: Potency [1] | Potency [2] | Potency [3] | Potency [4] | Potency [5] | Potency [6]

CC(=O)N1c2ccc(S(=O)(=O)N(C)Cc3ccco3)cc2CC1C (stereo not given)
inactive: Potency [1] | Potency [2] | Potency [3] | Potency [4] | Potency [5] | Potency [6]

O=C1/C(=C/c2ccc(F)cc2)SC(=S)N1NS(=O)(=O)c1ccccc1
active: Potency [1] 16.9 µM
inactive: Potency [2] | Potency [3] | Potency [4] | Potency [5] | Potency [6]

N#Cc1c(/N=C/c2ccco2)sc2c1CCC2
inactive: Potency [1] | Potency [2] | activation [3] 2.45% [at 17.1 µM, percent relative to cAMP agonist control] | Potency [4] | activity change, negative = inhibition [5] 0.743% [at 30.8 µM] | activation [6] 7.28% [at 30.8 µM]

O=c1c2ccccc2nc(/C=C/c2cccnc2)n1CCc1ccccc1
active: Potency [1] 23.9 µM
inactive: Potency [2] | Potency [3] | Potency [4] | Potency [5] | Potency [6]

Cc1sc2ncnc(N3CCCC(C)C3)c2c1C (stereo not given)
inactive: Potency [1] | Potency [2] | Potency [3] | Potency [4] | Potency [5] | Potency [6]

CCc1nc(C)cn1S(=O)(=O)c1cc(C)c(OC)cc1C
inactive: Potency [1] | Potency [2] | Potency [3] | Potency [4] | Potency [5] | Potency [6]

O=C(NC1CCC(O)CC1)c1cccc2cccnc12 (stereo not given)
inactive: Potency [1] | Potency [2] | Potency [3] | Potency [4] | Potency [5] | Potency [6]

O=c1cc(-c2ccccc2)nc2c(-c3ccccc3)c(C(F)(F)F)[nH]n12
inactive: Potency [2] | Potency [3] | Potency [5] | Potency [6]
active: Potency [1] 42.6 µM | Potency [4] 16.9 µM

Nc1c(C(=O)c2ccccc2)sc2nsc(SCCN3CCCC3)c12
inactive: Potency [1] | Potency [5]
active: Potency [2] 100 µM | Potency [3] 100 µM | Potency [4] 84.9 µM | Potency [6] 39.8 µM

CC1(C)CC(=O)c2sc(N3CCCCC3)nc2C1
active: Potency [4] 75.7 µM
inactive: Potency [1] | Potency [2] | Potency [3] | Potency [5] | Potency [6]

N#C/C(=C/c1ccc(N2CCOCC2)o1)c1nc2ccccc2[nH]1
inactive: Potency [1] | Potency [5]
active: Potency [2] 112 µM | Potency [3] 89.1 µM | Potency [4] 42.6 µM | Potency [6] 63.1 µM

O=C(CCCc1ccccc1)NCc1cn2ccsc2n1
inactive: Potency [1] | Potency [2] | Potency [3] | Potency [4] | Potency [5] | Potency [6]

CCOc1ccc(Oc2ccccc2NC(=O)CN2C(=O)NC3(CCCC3)C2=O)cc1
inactive: Potency [1] | Potency [2] | activation [3] -25.9% [at 17.1 µM, percent relative to cAMP agonist control] | Potency [4] | activity change, negative = inhibition [5] -5.88% [at 30.8 µM] | activation [6] 10.7% [at 30.8 µM]

CCCCN(C(=O)CSCC(=O)Nc1ccc(C)cc1)c1c(N)n(CCCC)c(=O)[nH]c1=O
inactive: Potency [1] | Potency [2] | activation [3] 4% [at 17.1 µM, percent relative to cAMP agonist control] | Potency [4] | activity change, negative = inhibition [5] -21.2% [at 30.8 µM] | activation [6] 6.23% [at 30.8 µM]

CC(C)c1c(Cl)c(O)c(-c2ccccc2)c(=O)n1-c1ccc(F)cc1
active: Potency [1] 19 µM
inactive: Potency [2] | Potency [3] | Potency [4] | Potency [5] | Potency [6]

O=C(O)c1cccc(N/N=C/c2cc(Br)cc(Br)c2O)c1
inactive: Potency [2] | Potency [3] | Potency [5] | Potency [6]
active: Potency [1] 75.7 µM | Potency [4] 67.5 µM

O=C(O)c1ccc(N/N=C/c2c(F)cccc2Cl)cc1
inactive: Potency [1] | Potency [2] | activation [3] 2.99% [at 17.1 µM, percent relative to cAMP agonist control] | Potency [4] | activity change, negative = inhibition [5] -2.2% [at 30.8 µM] | activation [6] 3.47% [at 30.8 µM]

CC(C)Sc1nc2sccc2c(=O)n1-c1ccccc1
inactive: Potency [1] | Potency [2] | Potency [3] | Potency [5] | Potency [6]
active: Potency [4] 42.6 µM

COc1ccccc1N1CCN(c2ncnc3onc(-c4ccc(F)cc4)c23)CC1
inactive: Potency [1] | Potency [2] | Potency [3] | Potency [4] | Potency [5] | Potency [6]

CCN(CC)CCn1c2c(c(SCC(=O)NCc3ccccc3)nc1=O)CCCC2
inactive: Potency [1] | Potency [2] | Potency [3] | Potency [4] | Potency [5] | Potency [6]

CC1(C)Cc2ccccc2-c2nnc(-c3ccc4ccccc4n3)n21
inactive: Potency [1] | Potency [2] | Potency [3] | Potency [4] | Potency [5] | Potency [6]

COc1ccc(CCNC(=O)CCc2nc3sc4c(c3c(=O)[nH]2)CCCC4)cc1
inactive: Potency [2] | Potency [3] | Potency [5] | Potency [6]
active: Potency [1] 84.9 µM | Potency [4] 4.78 µM

CC(=O)C1=C(O)C(=O)N(c2cccc(Br)c2)C1c1ccc(Br)cc1 (stereo not given)
active: Potency [1] 37.9 µM
inactive: Potency [2] | Potency [3] | Potency [4] | Potency [5] | Potency [6]

O=C(Cn1c(=O)oc2cc(S(=O)(=O)N3CCCCC3)ccc21)N1CCc2ccccc2C1
inactive: Potency [1] | Potency [2] | Potency [3] | Potency [4] | Potency [5] | Potency [6]

COc1ccccc1CCc1nnc(CCC(=O)N(C)Cc2cccc3ncccc23)o1
inactive: Potency [1] | Potency [2] | Potency [3] | Potency [4] | Potency [5] | Potency [6]

O=C(O)CCN1C(=O)/C(=C\c2cccc(Oc3ccccc3)c2)SC1=S
inactive: Potency [2] | Potency [3] | Potency [5] | Potency [6]
active: Potency [1] 26.9 µM | Potency [4] 21.3 µM
